Reference: PubChem BioAssay

Experiment: inhibitors of Sendai virus-induced IRF3 signaling, primary screen, TLR/RLR signaling modifier project, cell-based, Sendai virus stimulus, luciferase, 10K MLSCN set (AID 602276);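 also: firefly luciferase from ISG56 promoter only with Renilla not read in this screen; 0% = Sendai virus plus DMSO and 100% = medium plus DMSO without virus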
Details: HEK293 RL24 IRF3 luciferase reporter, at 10 µM, hits give high values

inhibition, inactive:
Cc1ccc(-c2nnc(SC(C)C#N)n2N)cc1 (stereo not given) 10.4%, CCOc1ccc2[nH]cc(C(=O)N3CCN(CC)CC3)c(=O)c2c1 -17.3%, Cn1nnnc1SCC(=O)N1CCN(c2ccccc2)CC1 11.7%, CC(C)c1nc(N2CCN(C(=O)c3ccco3)CC2)c2c3c(sc2n1)CCCC3 15.9%, CCOc1ccc(OCC)c(NC(=O)CN2CCN(C(=O)c3ccco3)CC2)c1 -15.6%, O=C(COC(=O)c1cc(S(=O)(=O)N2CCOCC2)cs1)c1ccccc1 11.5%, Cn1c(=O)c2c(-c3ccncc3)c3c(nc2n(C)c1=O)-c1ccccc1C3=O 14.2%, Nc1c(N2CCCCC2)c(=O)[nH]c(=O)n1-c1ccccc1 -4.05%, CC(=O)Nc1ccc(S(=O)(=O)N2CCN(C(=O)CCC3CCCC3)CC2)cc1 24.2%, COc1cccc(C2CC(c3ccccc3)n3ncnc3N2)c1 (stereo not given) 5.93%, CCOc1ccc2oc(-c3ccccc3)c(C(=O)N3CCN(CCO)CC3)c2c1 15.9%, Cc1cc(NCCN2CCOCC2)n2nc(C)c(-c3ccccc3)c2n1 4.53%, COCc1cc(C)nc(Nc2ccc(C)cc2C)c1C#N -5.46%, COc1ccccc1-c1nnc(SCC(=O)N2CC(C)CC(C)C2)o1 (stereo not given) 21.4%, CC(=O)c1cc2c(cc1NC(=O)CN1CCN(C(=O)c3ccco3)CC1)OCO2 4.38%, COc1cccc(C2=NOC(C(=O)Nc3cc(C)nn3-c3ccccc3)C2)c1OC (stereo not given) 16.2%, O=C(O)C1CCCN1c1ncnc2c1oc1ccccc12 (stereo not given) 5.71%, Cc1ccc(OC(=O)CCC(=O)OCCCC(F)(F)C(F)(F)F)cc1 3.53%, O=S(=O)(c1cccc(S(=O)(=O)N2CCC(N3CCCCC3)CC2)c1)N1CCOCC1 7.24%, CNc1ccc(C(O)(C(F)(F)F)C(F)(F)F)cc1C(O)(C(F)(F)F)C(F)(F)F 12.6%, Cc1cc(C)n2nc(SCc3nc4ccccc4[nH]3)nc2n1 -26.2%, Cc1cccc(C(=O)N(C)c2nnc(-c3ccncc3)s2)c1 -6.14%, CCOC(=O)c1c(C)n(C)c2c(C)cc(O)c(OC(C)=O)c12 4.23%, C=CCOC(=O)C1=C(C)NC(=O)NC1c1cn(-c2ccccc2)nc1-c1cccs1 (stereo not given) 14.3%, CCOc1ccccc1NC(=O)C1CCCN(S(=O)(=O)c2cccc3cccnc23)C1 (stereo not given) 19.8%, CCOc1ccccc1Nc1nnc(SCC(=O)N2CCCC2)s1 4.86%, COC(=O)/C=c1\sc2ncnn2c1=O 18.3%, CN(C)CCNc1oc(-c2ccccc2F)nc1C#N 0.672%, O=C(C1CCN(c2nnc(-n3cccc3)s2)CC1)N1CCN(Cc2ccc3c(c2)OCO3)CC1 -2.25%, COc1ccccc1NC(=O)C1(C)Cc2ccccc2C(=O)O1 (stereo not given) -6.71%, O=C(Cn1cnc2c(cnn2-c2ccc(F)cc2)c1=O)N1CCN(c2ccccc2)CC1 4.22%, Cc1ccnc(N2CCN(C(=O)CSc3nc4ccccc4nc3N3CCCCC3)CC2)c1 9.18%, Cc1cccc(C)c1NC(=O)c1cc(S(=O)(=O)N2CCOCC2)ccc1F 11.2%, Cc1cc2ccccc2n1CCNC(=O)C1CC1 11.4%, COc1ccc(C)cc1NC(=O)CCN1CCCC1 15.3%, COCCn1nnnc1C(c1ccc(OC)cc1)N1CCN(c2ccccc2F)CC1 (stereo not given) 14.5%, CCOc1ccc(NC(=O)CCN2CCN(c3ccccc3)CC2)cc1 20.2%, CC(C)Cc1n[nH]c(=O)[nH]1 -8.4%, CC(=O)C1=C(O)C(=O)N(C2CCCCC2)C1c1ccccc1 (stereo not given) 18.2%, Cc1nn(-c2ccccc2)c2c1C(O)n1c(nc3ccccc31)S2 (stereo not given) 14%

Experiment: inhibitors of poly I:C-induced TLR3 signaling, primary screen, cell-based, poly I:C stimulus, luciferase, 10K MLSCN set (AID 602277;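 active = inhibition of the reporter signal at or above 50%; inactive = inhibition below 50%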)
Details: HEK293-TLR3 RL24 IRF3 luciferase reporter, at 10 µM, hits give high values

inhibition, inactive:
Cc1ccc(-c2nnc(SC(C)C#N)n2N)cc1 (stereo not given) 19%, CCOc1ccc2[nH]cc(C(=O)N3CCN(CC)CC3)c(=O)c2c1 -19.5%, Cn1nnnc1SCC(=O)N1CCN(c2ccccc2)CC1 27.5%, CC(C)c1nc(N2CCN(C(=O)c3ccco3)CC2)c2c3c(sc2n1)CCCC3 -5.95%, CCOc1ccc(OCC)c(NC(=O)CN2CCN(C(=O)c3ccco3)CC2)c1 -16.4%, O=C(COC(=O)c1cc(S(=O)(=O)N2CCOCC2)cs1)c1ccccc1 29.5%, Cn1c(=O)c2c(-c3ccncc3)c3c(nc2n(C)c1=O)-c1ccccc1C3=O 22.4%, Nc1c(N2CCCCC2)c(=O)[nH]c(=O)n1-c1ccccc1 -5.22%, CC(=O)Nc1ccc(S(=O)(=O)N2CCN(C(=O)CCC3CCCC3)CC2)cc1 10.7%, COc1cccc(C2CC(c3ccccc3)n3ncnc3N2)c1 (stereo not given) 33.2%, CCOc1ccc2oc(-c3ccccc3)c(C(=O)N3CCN(CCO)CC3)c2c1 34%, Cc1cc(NCCN2CCOCC2)n2nc(C)c(-c3ccccc3)c2n1 3.88%, COCc1cc(C)nc(Nc2ccc(C)cc2C)c1C#N 12.7%, COc1ccccc1-c1nnc(SCC(=O)N2CC(C)CC(C)C2)o1 (stereo not given) 29.2%, CC(=O)c1cc2c(cc1NC(=O)CN1CCN(C(=O)c3ccco3)CC1)OCO2 25.7%, COc1cccc(C2=NOC(C(=O)Nc3cc(C)nn3-c3ccccc3)C2)c1OC (stereo not given) 23.8%, O=C(O)C1CCCN1c1ncnc2c1oc1ccccc12 (stereo not given) 5.35%, Cc1ccc(OC(=O)CCC(=O)OCCCC(F)(F)C(F)(F)F)cc1 21.1%, O=S(=O)(c1cccc(S(=O)(=O)N2CCC(N3CCCCC3)CC2)c1)N1CCOCC1 28.4%, CNc1ccc(C(O)(C(F)(F)F)C(F)(F)F)cc1C(O)(C(F)(F)F)C(F)(F)F 18.9%, Cc1cc(C)n2nc(SCc3nc4ccccc4[nH]3)nc2n1 -34.6%, Cc1cccc(C(=O)N(C)c2nnc(-c3ccncc3)s2)c1 -18%, CCOC(=O)c1c(C)n(C)c2c(C)cc(O)c(OC(C)=O)c12 -2.25%, C=CCOC(=O)C1=C(C)NC(=O)NC1c1cn(-c2ccccc2)nc1-c1cccs1 (stereo not given) 14.3%, CCOc1ccccc1NC(=O)C1CCCN(S(=O)(=O)c2cccc3cccnc23)C1 (stereo not given) 43.4%, CCOc1ccccc1Nc1nnc(SCC(=O)N2CCCC2)s1 12.3%, COC(=O)/C=c1\sc2ncnn2c1=O 26.1%, CN(C)CCNc1oc(-c2ccccc2F)nc1C#N 34.3%, O=C(C1CCN(c2nnc(-n3cccc3)s2)CC1)N1CCN(Cc2ccc3c(c2)OCO3)CC1 -31.5%, COc1ccccc1NC(=O)C1(C)Cc2ccccc2C(=O)O1 (stereo not given) -2.97%, O=C(Cn1cnc2c(cnn2-c2ccc(F)cc2)c1=O)N1CCN(c2ccccc2)CC1 8.47%, Cc1ccnc(N2CCN(C(=O)CSc3nc4ccccc4nc3N3CCCCC3)CC2)c1 4.58%, Cc1cccc(C)c1NC(=O)c1cc(S(=O)(=O)N2CCOCC2)ccc1F 26.3%, Cc1cc2ccccc2n1CCNC(=O)C1CC1 33.2%, COc1ccc(C)cc1NC(=O)CCN1CCCC1 16.2%, COCCn1nnnc1C(c1ccc(OC)cc1)N1CCN(c2ccccc2F)CC1 (stereo not given) 22.9%, CCOc1ccc(NC(=O)CCN2CCN(c3ccccc3)CC2)cc1 16.6%, CC(C)Cc1n[nH]c(=O)[nH]1 1.42%, CC(=O)C1=C(O)C(=O)N(C2CCCCC2)C1c1ccccc1 (stereo not given) 15.5%, Cc1nn(-c2ccccc2)c2c1C(O)n1c(nc3ccccc31)S2 (stereo not given) 28.4%
